Results as given in PubChem BioAssay AID743386 (Vanderbilt Specialized Chemistry Center, 2014).

Biological target: Metabotropic glutamate receptor 7 (Rattus norvegicus) (UniProt P35400)
Test: glutamate curve shift by mGlu7 potentiators, cell-based, rat, GIRK per title (AID 743386)
Settings: rat mGlu7/Ga15, glutamate CRC shift, calcium; glutamate EC50 left shift; at 10 µM; stronger effect = higher value

Metabotropic glutamate receptor 7 (Rattus norvegicus), sequence (P35400 whole entry, looked up): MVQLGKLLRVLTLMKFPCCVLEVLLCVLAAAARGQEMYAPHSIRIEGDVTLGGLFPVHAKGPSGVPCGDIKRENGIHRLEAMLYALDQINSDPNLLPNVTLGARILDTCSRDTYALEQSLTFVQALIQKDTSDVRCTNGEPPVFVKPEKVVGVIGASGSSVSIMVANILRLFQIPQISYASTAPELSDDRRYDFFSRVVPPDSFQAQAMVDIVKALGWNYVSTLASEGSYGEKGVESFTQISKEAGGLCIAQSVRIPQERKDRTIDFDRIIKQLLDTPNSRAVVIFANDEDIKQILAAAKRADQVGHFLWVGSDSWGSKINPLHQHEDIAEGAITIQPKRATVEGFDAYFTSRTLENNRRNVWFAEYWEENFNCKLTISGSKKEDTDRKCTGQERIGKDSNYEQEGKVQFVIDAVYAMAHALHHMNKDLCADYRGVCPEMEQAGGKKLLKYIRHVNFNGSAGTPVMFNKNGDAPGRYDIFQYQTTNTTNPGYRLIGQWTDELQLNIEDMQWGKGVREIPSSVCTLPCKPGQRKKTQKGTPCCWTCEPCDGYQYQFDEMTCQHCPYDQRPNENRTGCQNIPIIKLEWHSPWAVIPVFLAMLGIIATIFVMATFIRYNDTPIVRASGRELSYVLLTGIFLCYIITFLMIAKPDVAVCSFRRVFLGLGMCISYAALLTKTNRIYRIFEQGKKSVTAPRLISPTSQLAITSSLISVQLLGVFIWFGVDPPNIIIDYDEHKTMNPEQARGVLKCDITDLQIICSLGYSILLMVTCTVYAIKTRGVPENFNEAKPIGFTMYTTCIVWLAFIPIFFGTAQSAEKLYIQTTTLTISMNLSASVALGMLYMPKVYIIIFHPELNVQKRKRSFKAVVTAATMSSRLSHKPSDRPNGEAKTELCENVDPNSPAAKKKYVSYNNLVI

COC(=O)c1ccc(-n2c(C)cc(C(=O)CSc3ccc(NC(C)=O)cc3)c2C)cc1
fold shift: 4.91
